“And” between values parts separate entries of the source, which are not always exact repeats. Identical values can stand only once. About 100 (5%) of roughly 2,000 compounds were called active. Cut-off read from the data, not from the text of the source: active = z-score above about 2; inactive = the rest. Only a selection was taken, and actives are over-represented in it overall.
Assay: supercomplex reporter luminescence per Hoechst cell count – Hoechst nuclei count (AID 1645838);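 note: control cybrid cells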;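 for z-score: higher means more mitochondrial supercomplex formation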
Conditions: Cells, luminescence/Hoechst cell count ratio; for z-score: stronger effect = higher value; for cell count: measured here: cell number, Hoechst nuclei count
[1] = library stock concentration (final well concentration not given) 80 uM
[2] = library stock concentration (final well concentration not given) 400 uM
[3] = library stock concentration (final well concentration not given) 2 mM
[4] = library stock concentration (final well concentration not given) 10 mM
[5] = library stock concentration (final well concentration not given) 46 uM
[6] = library stock concentration (final well concentration not given) 278 uM
[7] = library stock concentration (final well concentration not given) 1.67 mM

For CC/C=C\C/C=C\C/C=C\C/C=C\C/C=C\C/C=C\CCC(=O)NCCO, the z-score was -0.366 (inactive) and the cell count was 5340.
With COc1ccc(CCOC2CCCCC2N2CCC(O)C2)cc1OC (stereo not given) the z-score [1] was 0.0501 (inactive), the z-score [2] was 0.255 (inactive) and the z-score [3] was -0.0276 (inactive). The z-score [4] was -0.648 (inactive), the cell count [1] was 5440 and the cell count [2] was 4950. It also gave a cell count [3] of 5110 and a cell count [4] of 5070.
In the case of CN1CCN(c2ccc(Nc3cc(-c4cccc(-n5ccc6cc(C7CC7)cc(F)c6c5=O)c4CO)cn(C)c3=O)nc2)CC1, the z-score [5] is reported as -0.128 (inactive), the z-score [6] is reported as 0.295 (inactive) and the z-score [7] is reported as 0.189 (inactive). The z-score [4] was 2.34 (active), the cell count [5] was 6870 and the cell count [6] was 6260. For the same molecule, the cell count [7] was 6670 and the cell count [4] was 4620.
For Cc1ccc(-c2ccc3c(c2)C=C(C(=O)Nc2ccc(C[N+](C)(C)C4CCOCC4)cc2)CCC3)cc1, the z-score [1] was 0.0335 (inactive), the z-score [2] was -0.0352 (inactive) and the z-score [3] was 0.025 (inactive). For the same molecule, the z-score [4] was 0.462 (inactive), the cell count [1] was 6000 and the cell count [2] was 5610. The cell count [3] was 5740 and the cell count [4] was 4810.
For CCCCc1ccc(O)cc1O, the z-score [1] was -0.0561 (inactive), the z-score [2] was -0.187 (inactive) and the z-score [3] was -0.116 (inactive). The z-score [4] was -0.378 (inactive), the cell count [1] was 5090 and the cell count [2] was 5680. The cell count [3] was 5060 and the cell count [4] was 5370.
In the case of CCC1C(=O)N(C)c2cnc(Nc3ccc(C(=O)NC4CCC(N5CCN(CC6CC6)CC5)CC4)cc3OC)nc2N1C(C)C (stereo not given), the outcome (library stock 80 µM) is reported as “inactive; censored for cell count”, the outcome (library stock 400 µM) is reported as “inactive; censored for cell count” and the outcome (library stock 2 mM) is reported as “inactive; censored for cell count”. For the same molecule, the outcome (library stock 10 mM) was “inactive; censored for cell count”.
With CC(C)c1ccc(-c2cc(=O)c3ccccc3o2)cc1 the z-score [1] was 0.0844 (inactive), the z-score [2] was 1e-05 (inactive) and the z-score [3] was -0.0931 (inactive). For the same molecule, the z-score [4] was -0.264 (inactive), the cell count [1] was 5390 and the cell count [2] was 5660. It also gave a cell count [3] of 5670 and a cell count [4] of 5910.
For CCc1nc(N)nc(N)c1-c1ccc(Cl)cc1, the z-score [5] was -0.369 (inactive), the z-score [6] was -0.308 (inactive) and the z-score [7] was -0.256 (inactive). The z-score [4] was 2.87 (active), the cell count [5] was 6220 and the cell count [6] was 5950. It also gave a cell count [7] of 4990 and a cell count [4] of 2210.
With Cc1nc(C(=O)N2CCCC2Cc2nnc(-c3ccccc3)o2)c(-c2ccccc2F)s1 (stereo not given) the z-score [1] was -0.436 (inactive), the z-score [2] was -0.462 (inactive) and the z-score [3] was -0.287 (inactive). For the same molecule, the z-score [4] was -0.37 (inactive), the cell count [1] was 6270 and the cell count [2] was 5950. It also gave a cell count [3] of 5640 and a cell count [4] of 5740.
With CCCCC[C@H](O)/C=C/[C@H]1C(=O)C[C@H](O)[C@@H]1C/C=C\CCCC(=O)OCC(O)CO (stereo not given in full) the z-score was 0.539 (inactive) and the cell count was 4970.
With CCCCC[C@H](O)/C=C/[C@@H]1[C@@H](C/C=C/CCCC(=O)O)[C@@H](O)C[C@H]1O the z-score was -0.886 (inactive) and -1.17 (inactive) and the cell count was 5940 and 5560.
With CC(=O)Nc1ccc(C(=O)Nc2sc(Nc3ccccc3)nc2C(N)=O)cc1 the z-score [1] was 0.365 (inactive), the z-score [2] was 0.37 (inactive) and the z-score [3] was 2.89 (active). For the same molecule, the z-score [4] was 5.1 (active), the cell count [1] was 5180 and the cell count [2] was 5070. It also gave a cell count [3] of 3500 and a cell count [4] of 2950.
In the case of CC(=O)Nc1ccc(NC(=S)NC(=O)c2ccc(C(C)(C)C)cc2)cc1, the z-score is reported as 1.3 (inactive) and the cell count is reported as 5410.
For COc1ccc(C(=O)Nc2sc(Nc3ccccc3)nc2C(N)=O)cc1, the z-score [1] was 0.24 (inactive), the z-score [2] was 0.382 (inactive) and the z-score [3] was -0.143 (inactive). For the same molecule, the z-score [4] was 1.05 (inactive), the cell count [1] was 4690 and the cell count [2] was 4800. The cell count [3] was 4780 and the cell count [4] was 4300.
For CCCCC[C@H](O)CC[C@@H]1[C@@H](CCCCCCC(=O)O)[C@@H](O)C[C@H]1O, the z-score was -0.187 (inactive) and the cell count was 5660.
With COc1cc(Nc2ncc(F)c(Nc3ccc4c(n3)NC(=O)C(C)(C)O4)n2)cc(OC)c1OC the z-score [1] was -0.348 (inactive), the z-score [2] was -0.268 (inactive) and the z-score [3] was 0.433 (inactive). The z-score [4] was 2.15 (active), the cell count [1] was 4400 and the cell count [2] was 3910. The cell count [3] was 3800 and the cell count [4] was 1990.
In the case of CCCCCCCCCCCCCCNC(=O)C1CCCCC1, the z-score is reported as -0.131 (inactive) and the cell count is reported as 5060.
In the case of COc1cc(C(C)C)c2c(c1)S(=O)(=O)N(COc1cc(=O)n3cccc(OCCN4CCCCC4)c3n1)C2=O, the z-score [5] is reported as -0.456 (inactive), the z-score [6] is reported as -0.0963 (inactive) and the z-score [7] is reported as -0.654 (inactive). For the same molecule, the z-score [4] was -0.644 (inactive), the cell count [5] was 7070 and the cell count [6] was 6790. It also gave a cell count [7] of 6790 and a cell count [4] of 5780.
For CN(C)C(=O)c1cc2cnc(Nc3ccc(N4CCNCC4)cn3)nc2n1C1CCCC1, the z-score [1] was 0.288 (inactive), the z-score [2] was 0.657 (inactive) and the z-score [3] was 1.74 (inactive). For the same molecule, the z-score [4] was 2.33 (active), the cell count [1] was 5680 and the cell count [2] was 5400. It also gave a cell count [3] of 4600 and a cell count [4] of 3840.
For CC(=O)c1c(C)c2cnc(Nc3ccc(N4CCNCC4)cn3)nc2n(C2CCCC2)c1=O, the z-score [5] was -0.186 (inactive), the z-score [1] was -0.0747 (inactive) and the z-score [6] was 0.0516 (inactive). The z-score [2] was 0.049 (inactive), the z-score [7] was 1.11 (inactive) and the z-score [3] was 0.264 (inactive). For the same molecule, the z-score [4] was -0.00116 (inactive) and 1.25 (inactive), the cell count [5] was 4850 and the cell count [1] was 4290. The cell count [6] was 4600, the cell count [2] was 4340 and the cell count [7] was 3490. The cell count [3] was 4140 and the cell count [4] was 4170 and 3080.
With CCCCC/C=C\C/C=C\C/C=C\C/C=C\CCCCN1C(=O)C=CC1=O the z-score was 0.0996 (inactive) and the cell count was 4710.
In the case of Nc1nc2c([nH]c(=O)n2[C@H]2C[C@H](O)[C@@H](CO)O2)c(=O)[nH]1, the z-score is reported as -0.23 (inactive) and the cell count is reported as 5380.
